The campaign covered roughly 39,000 compounds. About 1,500 (3.8%) were called active. Many of the other results were omitted from the sample, so actives are more common in it than they were.

For the test, the system named is HSkMC (human skeletal muscle cells). Nature of the test: cytotoxicity call (relative viability < 0.9). Conditions: 10 µM.
Take `Cc1ccc([C@@H]2CC(=O)N[C@@H]2C(N)=O)cc1`: the cytotoxicity call is “inactive”. As to `CO/N=C1\C[C@]2(C[C@@H]3C[C@@H](C/C=C(\C)C[C@@H](C)/C=C/C=C4\CO[C@@H]5[C@H](O)C(C)=C[C@@H](C(=O)O3)[C@]45O)O2)O[C@H](/C(C)=C/C(C)C)[C@H]1C`, the cytotoxicity call is “active”.

`C[C@@H]1CCCCO[C@@H](CN(C)C(=O)Nc2cccc3ccccc23)[C@H](C)CN([C@H](C)CO)C(=O)c2cc(NS(=O)(=O)c3ccc(F)cc3)ccc2O1`: the cytotoxicity call was “active”. For the molecule `C[C@H]1CCCCO[C@@H](CN(C)S(=O)(=O)c2ccc(F)cc2)[C@@H](C)CN([C@@H](C)CO)C(=O)c2cc(NS(=O)(=O)c3cn(C)cn3)ccc2O1`, the cytotoxicity call is “inactive”. Consider `C[n+]1c2cc(N)ccc2cc2ccc(N)cc21.[Cl-]`, for which the cytotoxicity call was “inactive”. As for `C[C@H](CO)N1C[C@H](C)[C@H](CN(C)Cc2ccc(C(F)(F)F)cc2)Oc2c(NC(=O)Nc3ccc(C(F)(F)F)cc3)cccc2C1=O`, the entry is “inactive”.

`COc1ccccc1CNC(=O)C[C@H]1C[C@@H]2c3cc(NC(=O)c4cccnc4)ccc3O[C@@H]2[C@H](CO)O1`: the cytotoxicity call is “inactive”. In the case of `CC(C)N1C[C@H](C)[C@@H](CN(C)Cc2ccc(Oc3ccccc3)cc2)Oc2c(NC(=O)C3CCNCC3)cccc2C1=O` it was “active”; in that of `C[C@@H]1CN([C@H](C)CO)C(=O)c2cc(NS(=O)(=O)c3ccc(Cl)cc3)ccc2O[C@@H]1CN(C)Cc1ccc(Oc2ccccc2)cc1`, “active”; in that of `C[C@@H]1CN([C@@H](C)CO)C(=O)Cc2cc(NS(=O)(=O)c3ccc(Cl)cc3)ccc2O[C@@H]1CN(C)S(C)(=O)=O`, “inactive”. Take `CN1CCN(C(=O)[C@H]2C[C@H]3CN(c4ncc(F)cn4)C[C@@H]3N2C)CC1`: the cytotoxicity call was “inactive”. With `CC(=O)N1CCO[C@H]2CCN(C(=O)c3cn(C)cn3)C[C@H]21`, the cytotoxicity call was “inactive”. For `Cc1noc(C)c1NC(=O)Nc1cccc2c1O[C@@H](CN(C)C(=O)NC(C)C)[C@@H](C)CN([C@@H](C)CO)C2=O`, the cytotoxicity call was “inactive”.

Regarding `Cc1coc2c1C(=O)C(=O)c1c-2ccc2c1CCCC2(C)C`, the cytotoxicity call is “active”. For the molecule `COc1ccc2c3c([nH]c2c1)[C@@H](CO)N(CC1CCCCC1)C[C@]13CCN(CC1)C(=O)Nc1cccc(c1)F`, the cytotoxicity call was “active”. In the case of `C[C@@H]1CN([C@@H](C)CO)C(=O)c2c(c3ccccc3n2C)-c2ccccc2CO[C@@H]1CN(C)C(=O)Nc1cccc(Cl)c1Cl` it was “inactive”; in that of `Cl.Cl.N=C(NCCCCCCNC(=N)NC(=N)Nc1ccc(Cl)cc1)NC(=N)Nc1ccc(Cl)cc1`, “active”; in that of `C[C@H](CO)N1C[C@H](C)[C@H](CN(C)C(=O)Nc2ccc(C(F)(F)F)cc2)Oc2ccc(NS(C)(=O)=O)cc2C1=O`, “inactive”. Turning to `C[C@@H]1CCCCO[C@H](CN(C)Cc2ccc(C(F)(F)F)cc2)[C@@H](C)CN([C@@H](C)CO)C(=O)c2cc(NC(=O)NC3CCCCC3)ccc2O1`, the cytotoxicity call was “inactive”.

As for `COc1cc(C(=O)NCCCN2CCCN(CCCNC(=O)c3cc(OC)c(OC)c(OC)c3)CC2)cc(OC)c1OC`, the cytotoxicity call is “inactive”. `Cn1cnc(S(=O)(=O)N2C[C@@H](O)COC[C@H]3O[C@H](CC(=O)NC4CCC4)CC[C@@H]32)c1`: the cytotoxicity call is “inactive”. In the case of `COCCCNC(=O)[C@@]1(Sc2ccc(C)cc2)CC(=O)N(Cc2ccccc2C(F)(F)F)[C@@H]1c1ccc(CO)cc1`, the cytotoxicity call is “inactive”. On to `CCc1nc2ccc(C(=O)N3CCN(S(=O)(=O)CC)CC3)cn2c1N(C)C(=O)c1cccc(OC)c1`, for which the cytotoxicity call is “inactive”. Regarding `Nc1ncnc2c1ncn2[C@@H]1O[C@H](CO)[C@@H](O)[C@@H]1O`, the cytotoxicity call was “inactive”.

For the molecule `C[C@@H]1CCCCO[C@H](CN(C)CC2CCCCC2)[C@@H](C)CN([C@@H](C)CO)C(=O)c2cc(NS(=O)(=O)c3cccs3)ccc2O1`, the cytotoxicity call is “inactive”. For the molecule `C[C@H](CO)N1C[C@H](C)[C@@H](CN(C)CC2CCCCC2)OCCCC[C@H](C)Oc2ccc(NC(=O)Nc3cccc4ccccc34)cc2C1=O`, the cytotoxicity call is “inactive”.

As for `CC(C)(C)NC(=O)C[n+]1cccc(/C=N/O)c1`, the cytotoxicity call was “inactive”.

Consider `C[C@H](CO)N1C[C@H](C)[C@@H](CN(C)Cc2ccc(C(F)(F)F)cc2)OCc2ccccc2-c2c(n(C)c3ccccc23)C1=O`, for which the cytotoxicity call was “inactive”.

Turning to `Cc1ccc(S(=O)(=O)N(C)C[C@@H]2OCCCC[C@H](C)Oc3ccc(NC(=O)Nc4c(C)noc4C)cc3C(=O)N([C@H](C)CO)C[C@H]2C)cc1`, the cytotoxicity call was “inactive”.

As to `C[C@H](O)C#Cc1ccc2c(c1)O[C@H](CN(C)C(=O)Nc1ccccc1)[C@@H](C)CN([C@@H](C)CO)S2(=O)=O`, the cytotoxicity call was “inactive”. As for `CN(C)c1cncc(C(=O)O)c1`, the cytotoxicity call is “inactive”. In the case of `C[C@H](CO)N1C[C@H](C)[C@@H](CN(C)C(=O)NC2CCCCC2)Oc2c(NC(=O)Nc3ccc(C(F)(F)F)cc3)cccc2C1=O`, the cytotoxicity call was “inactive”. In the case of `C[C@@H]1CN([C@H](C)CO)C(=O)c2cc(NS(=O)(=O)c3ccccc3)ccc2O[C@@H](C)CCCCO[C@@H]1CN(C)Cc1ccc(Cl)c(Cl)c1` it was “active”; in that of `C[C@H](CO)N1C[C@H](C)[C@H](CN(C)Cc2ccc(C(=O)O)cc2)Oc2ccc(NC(=O)c3ccncc3)cc2CC1=O`, “inactive”. With `C[C@H]1CN([C@@H](C)CO)S(=O)(=O)c2ccc(/C=C/c3ccccc3)cc2O[C@@H]1CN(C)C(=O)Nc1cc(F)ccc1F`, the cytotoxicity call is “inactive”. For `C=C/C=C/[C@@H]1C(=C)CN([C@@H](Cc2ccccc2)C(=O)OC)[C@H]1[C@@H](O)CCn1cc(CCC(=O)NO)nn1`, the cytotoxicity call is “inactive”. In the case of `O=C(/C=C/c1ccc(O)c(O)c1)O[C@]1(C(=O)O)C[C@@H](O)[C@H](O)[C@H](O)C1` it was “inactive”; in that of `COc1cccc(S(=O)(=O)N(C)C[C@H]2OCc3cn(nn3)CCCC(=O)N([C@H](C)CO)C[C@H]2C)c1`, “inactive”. Turning to `C1CCN2CC3CC(CN4CCCCC34)C2C1.O=S(=O)(O)O` (stereo not given), the cytotoxicity call is “inactive”.

For the molecule `C[C@@H]1CN([C@@H](C)CO)C(=O)c2cc(NC(=O)Cn3cnnn3)ccc2O[C@@H]1CN(C)Cc1ccc(Cl)c(Cl)c1`, the cytotoxicity call was “inactive”. In the case of `C[C@H]1CN([C@@H](C)CO)C(=O)c2cccc(NC(=O)Nc3cccc4ccccc34)c2O[C@@H]1CN(C)S(=O)(=O)c1ccc(Cl)cc1` it was “inactive”; in that of `COc1ccc(NC(=O)Nc2cccc3c2O[C@H](CN(C)Cc2ccc(Oc4ccccc4)cc2)[C@@H](C)CN([C@@H](C)CO)C3=O)cc1`, “active”. For `NC(=O)c1cccc(S(N)(=O)=O)c1`, the cytotoxicity call was “inactive”. Regarding `O=C(NCCN1CCOCC1)c1ccccn1`, the cytotoxicity call is “inactive”. As for `CCC(=O)N1CCN(c2ccc(-n3c(=O)ccc4cnc5ccc(-c6cnc7ccccc7c6)cc5c43)cc2C(F)(F)F)CC1`, the cytotoxicity call was “active”. Regarding `C[C@@H]1CN([C@@H](C)CO)C(=O)c2cccc(NC(=O)Nc3ccc4c(c3)OCO4)c2O[C@H]1CN(C)Cc1ccc(C(F)(F)F)cc1`, the cytotoxicity call is “active”.

For the molecule `Cc1ccc(S(=O)(=O)Nc2ccc3c(c2)CC(=O)N([C@@H](C)CO)C[C@@H](C)[C@H](CN(C)C(=O)Nc2ccc(C(F)(F)F)cc2)O3)cc1`, the cytotoxicity call was “inactive”. Turning to `Cc1noc(C)c1NC(=O)Nc1ccc2c(c1)C(=O)N([C@@H](C)CO)C[C@@H](C)[C@H](CN(C)Cc1ccccc1)OCCCC[C@@H](C)O2`, the cytotoxicity call is “inactive”. As for `COc1ccc(S(=O)(=O)Nc2ccc3c(c2)C(=O)N([C@@H](C)CO)C[C@H](C)[C@@H](CN(C)Cc2ccc(-c4ccccc4)cc2)O3)cc1`, the cytotoxicity call is “inactive”. In the case of `O=C(C[C@@H]1CC[C@@H]2[C@H](COC[C@@H](O)CN2C(=O)c2cnccn2)O1)N1CCN(c2ccccc2)CC1` it was “inactive”; in that of `C[C@@H]1CN([C@@H](C)CO)C(=O)c2cc(NC(=O)Nc3ccc(F)cc3)ccc2O[C@@H]1CN(C)C(=O)Nc1cccc2ccccc12`, “active”; in that of `COc1ccc(S(=O)(=O)Nc2ccc3c(c2)C(=O)N([C@@H](C)CO)C[C@@H](C)[C@H](CN(C)Cc2ccc(Cl)c(Cl)c2)O3)cc1`, “inactive”. Consider `CO[C@H]1CN(C)C(=O)c2ccc(NC(C)=O)cc2OC[C@@H](C)N(S(=O)(=O)c2cn(C)cn2)C[C@@H]1C`, for which the cytotoxicity call is “inactive”. `C=CCON1C(=O)[C@@H]2[C@@H](C1=O)[C@@H]1C=C[C@@H]2O1`: the cytotoxicity call is “inactive”. For `COC(=O)[C@@H](Cc1ccccc1)N[C@H](/C=C/C1CC1)[C@@H](O)CCn1cc(-c2ccc(C(=O)NO)cc2)nn1`, the cytotoxicity call is “inactive”. For `CO[C@H](CN(C)C(=O)c1ccc2c(c1)OCO2)[C@H](C)CN([C@H](C)CO)S(=O)(=O)c1ccc(C)cc1`, the cytotoxicity call is “inactive”. Consider `CC1CCC2(OC1)OC1CC3C4CC=C5CC(O)CCC5(C)C4CCC3(C)C1C2C` (stereo not given), for which the cytotoxicity call was “inactive”. On to `C[C@H](CO)N1C[C@H](C)[C@H](CN(C)C(=O)NC2CCCCC2)OCc2ccccc2-c2c(n(C)c3ccccc23)C1=O`, for which the cytotoxicity call is “inactive”. On to `COc1ccc(S(=O)(=O)N(C)C[C@H]2OCc3cnnn3CCCC(=O)N([C@@H](C)CO)C[C@@H]2C)cc1`, for which the cytotoxicity call was “inactive”.

In the case of `C[C@@H]1CN([C@@H](C)CO)C(=O)c2cc(NC(=O)Nc3ccc4c(c3)OCO4)ccc2O[C@@H]1CN(C)C(=O)Nc1cccc2ccccc12`, the cytotoxicity call was “active”.

For `O=C(C[C@H]1CC[C@H]2[C@@H](COC[C@@H](O)CN2C(=O)c2cccnc2)O1)NCc1ccc(-c2ccccc2)cc1`, the cytotoxicity call was “inactive”. Take `C[C@@H]1CCCCO[C@H](CN(C)C(=O)Nc2ccc(F)cc2)[C@@H](C)CN([C@@H](C)CO)C(=O)c2cc(NC(=O)CCC(F)(F)F)ccc2O1`: the cytotoxicity call was “inactive”. As for `C[C@@H]1CN([C@H](C)CO)C(=O)CCCn2cc(nn2)CO[C@H]1CN(C)C(=O)Nc1ccc(C(F)(F)F)cc1`, the entry is “inactive”; as for `Cc1ccc(S(=O)(=O)N(C)C[C@H]2Oc3ccc(NS(C)(=O)=O)cc3CC(=O)N([C@@H](C)CO)C[C@@H]2C)cc1`, “inactive”. In the case of `C[C@H](O)C#Cc1ccc2c(c1)O[C@@H](CN(C)C(=O)Cc1ccccn1)[C@H](C)CN([C@@H](C)CO)S2(=O)=O` it was “inactive”.

Source of the values: the antibiotic and cytotoxicity screens of Wong et al. (2023).
